High-throughput results from PubChem.
Shown are actives, neighbours in structure and some others; about 22% of the full set was active somewhere.
CYP2C9 act: CYP2C9 (human) activation; P11712; recombinant CYP2C9, luciferin-H conversion, luminescence; active compounds read high; factor 1 = untreated enzyme, 0 = blocked; activation factor at 5 µM; 96,000 tested, 1.4% active; AID 1024;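 active = activation factor of 2 or more for CYP2C9 at a 5 µM dose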
Target sequence (P11712 whole entry, looked up): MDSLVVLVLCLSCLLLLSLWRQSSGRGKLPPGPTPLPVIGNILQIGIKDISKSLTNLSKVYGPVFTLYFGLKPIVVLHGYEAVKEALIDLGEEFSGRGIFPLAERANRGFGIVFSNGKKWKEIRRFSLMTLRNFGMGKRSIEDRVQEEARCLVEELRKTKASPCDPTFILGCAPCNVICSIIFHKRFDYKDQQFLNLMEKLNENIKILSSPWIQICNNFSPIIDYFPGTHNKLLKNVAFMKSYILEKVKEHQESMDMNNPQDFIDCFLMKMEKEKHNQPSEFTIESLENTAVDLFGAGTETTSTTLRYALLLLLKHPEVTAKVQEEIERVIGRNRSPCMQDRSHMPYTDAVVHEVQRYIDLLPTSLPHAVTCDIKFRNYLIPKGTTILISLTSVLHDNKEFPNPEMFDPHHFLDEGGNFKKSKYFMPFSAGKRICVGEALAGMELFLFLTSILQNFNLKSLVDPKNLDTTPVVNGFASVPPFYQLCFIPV
CYP2C19 inhib: human CYP2C19 inhibition. P33261. CYP2C19 Supersomes, luciferin-H EGE luminescence, 30 min. inhibition, % at 5 µM. 96,000 tested, 21% active. AID 778;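 active = CYP2C19 inhibition above a set limit at 5 µM in the primary screen, cut at about 50% in these data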
CYP2C19 activ: activators of human cytochrome P450 2C19. P33261. recombinant CYP2C19, luciferin-H EGE luminescence; active compounds read high; 0 = fully inhibited enzyme, 1 = untreated enzyme. activation factor at 5 µM. 96,000 tested, under 10 active. AID 1025;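 active = activation factor of at least 2 at 5 µM in the primary screen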
CYP2C9 inh: inhibitors of human CYP2C9; P11712; CYP2C9 Supersomes, luciferin-H conversion, luminescence; inhibition, % at 5 µM; 96,000 tested, 20% active; AID 777;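 active = blocking of liver enzyme CYP2C9 beyond about 50% at 5 µM, limit read from the data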
E-sel TNF inh: TNF alpha driven E-selectin expression inhibition; HUVEC TNFa-induced E-selectin immunofluorescence, high content; inhibition, % at 2 µM; 120,000 tested, 0.71% active;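 active = inhibition above the batch mean plus 3 SD, and confirmed as a hit on visual image review, cut at about 43% in these data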
cytoskel mod: alters cytoskeleton assembly in HUVEC cells; AID 836; 91,000 tested, 0.18% active; HUVEC TNFa F-actin phalloidin imaging, high content; inhibition, % at 2 µM;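 active = inhibition above the batch mean plus 3 SD and confirmed as a hit by visual image inspection, cut at about 30% in these data, passing the limit was not always enough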
A number is an active result; 0 = inactive; - = no result shown.

SMILES	CYP2C9 act	CYP2C19 inhib	CYP2C19 activ	CYP2C9 inh	E-sel TNF inh	cytoskel mod
Cc1ccc(-n2sc3ccccc3c2=O)cc1S(=O)(=O)N1CCCCC1	0	0	0	89	0	0
CCOc1ccc(S(=O)(=O)NCCC2=CCCCC2)c2ccccc12	0	88	0	0	0	0
CCOC(=O)COc1ccc(S(=O)(=O)N2CCN(c3ccc(OC)cc3)CC2)cc1	-	-	-	-	0	-
COc1cc(C(=O)NCc2nnc(SCC(=O)Nc3ccc4c(c3)OCO4)o2)cc(OC)c1OC	-	-	-	-	0	-
Cc1cc(NC(=O)CSc2nc3ccccc3c(=O)n2Cc2ccc(F)cc2)no1	0	0	0	0	0	0
Fc1ccc(-c2n[nH]c(=S)n2CC2CCCO2)cc1 (stereo not drawn)	0	0	0	0	-	0
CC1=C(C(=O)OCc2ccccc2)C(c2ccoc2)C(C#N)=C(N)O1 (stereo not drawn)	0	77.4	0	0	0	0
CCOC(=O)c1c(NC(=S)Nc2ccccc2)sc2c1CCN(CCc1ccccc1)C2	0	0	0	0	0	0
CC(C)N(C(=O)COC(=O)c1cc(Cl)cc(Cl)c1N)C(C)C	0	83.0	0	66.1	0	-
COc1ccc(N2C(=O)CSC2c2ccc3c(c2)OCO3)c(OC)c1 (stereo not drawn)	0	84	0	0	-	-
CCN(CC)S(=O)(=O)c1cccc(NC(=O)c2ccc(Br)cc2)c1	-	-	-	-	0	-
Nc1ncc(-c2ccccc2)n1CC1CCCO1 (stereo not drawn)	0	0	0	0	0	0
O=C(CC1S/C(=N/N=C/C=C/c2ccccc2)NC1=O)Nc1ccc(C(=O)O)cc1 (stereo not drawn)	-	-	-	-	0	-
O=C(NC(c1ccccc1)c1ccccc1)C1CCCC1	-	-	-	-	0	-
COCCN(CC(=O)Nc1ccccc1)S(=O)(=O)c1ccc(S(=O)(=O)N2CCCC2)cc1	0	0	0	73.4	0	0
O=S(=O)(Nc1ccc2c(c1)nc1n2CCN(Cc2ccccc2)C1)c1ccccc1	-	-	-	-	0	0
N#Cc1c(N)oc(-c2ccc3c(c2)OCO3)c1-c1ccc2c(c1)OCO2	0	96	0	87	0	0
CC(C)n1cnc2cc(NCc3nc4ccccc4n3C)ccc21	-	-	-	-	0	-
COc1cccc(CNC(=O)C(C(=O)NCc2cccc(OC)c2)c2ncc(C(F)(F)F)cc2Cl)c1	-	-	-	-	0	-
COc1ccc(C2CC(C(F)(F)F)n3ncc(C(=O)Nc4cccc(O)c4)c3N2)cc1OC (stereo not drawn)	0	0	0	50	-	0
Cc1nn(Cc2ccc(F)cc2)c(C)c1NC(=O)c1cnn2c1NC(c1ccccc1)CC2C(F)(F)F (stereo not drawn)	0	0	0	67	0	0
Cc1cc(C)nc(SC2CCOC2=O)n1 (stereo not drawn)	0	0	0	0	0	0
CC(Cc1cccs1)NC(=O)Nc1cccc(Cl)c1 (stereo not drawn)	0	66	0	0	0	-
COc1ccc(-n2c(COc3ccccc3)nnc2SCc2ccc(C#N)cc2)cc1	0	96.0	0	92.6	0	0
CCOC(=O)c1cnc(SCC(=O)c2ccccc2)nc1N	0	77.7	0	0	0	0
SMILES	CYP2C9 act	CYP2C19 inhib	CYP2C19 activ	CYP2C9 inh	E-sel TNF inh	cytoskel mod
NC(=O)N/N=C/c1cn(-c2ccccc2)nc1-c1ccccc1	-	-	-	-	0	-
CC1N(O)C(C)(C)C(c2ccccc2)=[N+]1[O-] (stereo not drawn)	-	-	-	-	0	0
O=C(NCCN1CCOCC1)c1cccnc1SCc1ccccc1Cl	-	-	-	-	0	-
Cc1nc(-c2ccccc2)sc1C(=O)CSc1ccccc1	0	0	0	80	0	0
COc1ccccc1-c1cc(C(=O)N/N=C/c2ccc(C)s2)c2ccccc2n1	0	75	0	100	0	0
CN(C)S(=O)(=O)c1ccc2c(c1)c(=O)c(C(=O)NCCCN1CCCCCC1)cn2C	0	0	0	0	-	0
Cc1ccccc1NC1=NC(=S)N(c2ccccc2)C12CCCCC2	-	-	-	-	0	-
CC(=O)Nc1c(-c2ccccc2)nc2ncccn12	0	0	0	0	0	0
CCCN(Cc1ccccc1)C(=S)Nc1ccc(SC(F)F)cc1	-	-	-	-	0	-
CN(c1ccc(C(=O)NC2CC3CCC2C3)cc1)S(C)(=O)=O (stereo not drawn)	0	0	0	0	0	0
CCN1CCN(C(=O)c2ccccc2Nc2ccc(SC(F)F)cc2)CC1	-	-	-	-	0	-
S=C(NCCC1=CCCCC1)Nc1ccc(Cl)cc1	-	-	-	-	0	-
Cc1ccc(NS(=O)(=O)c2cc(C(=O)NCCSC3CCCCC3)ccc2C)cc1	0	0	0	54	0	48
CC(Sc1nnc(-c2ccc(O)cc2)o1)C(=O)Nc1cccc2ccccc12 (stereo not drawn)	0	72	0	0	0	0
